We go through 36 compounds from the supplement of paper PMC9588786.

Where a name gives a salt, the structure may show the parent alone. ± gives the standard deviation of the averaged measurements.
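Note: viability read as CCK-8 absorbance at 450 nm in cells co-exposed to the GPX4 inhibitor RSL3, relative to a 0.01% DMSO vehicle control.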

In this experiment the test system is HT-1080. Briefly: relative cell viability with RSL3 co-treatment (fraction of control); higher = stronger protection from RSL3-induced ferroptosis (higher viability). Conditions: 10 µM.
In the case of `C[C@@H](N)[C@H]1CC[C@H](C(=O)Nc2ccncc2)CC1`, the relative cell viability was 0.843 ± 0.032.
The result for `CN1CCC(COc2cnc(-c3cccc(Cn4nc(-c5cccc(C#N)c5)ccc4=O)c3)nc2)CC1` reads 0.633 ± 0.067.
The result for `CS(=O)(=O)N1CCN(Cc2cc3nc(-c4cccc5[nH]ncc45)nc(N4CCOCC4)c3s2)CC1` [Pictilisib (GDC-0941)] reads 0.547 ± 0.11; that for `CCC[C@H](NC(=O)/C(C#N)=C/c1cccc(Br)n1)c1ccccc1` [Degrasyn (WP1130)], 0.793 ± 0.064.
The result for `CCN(C)S(=O)(=O)Nc1ccc(F)c(C(=O)c2c[nH]c3ncc(-c4cnc(C5CC5)nc4)cc23)c1F` reads 0.71 ± 0.017.
Regarding `Cc1cc(Nc2nc(N[C@@H](C)c3ccc(F)cc3)c(C#N)cc2F)n[nH]1`, the relative cell viability turned out to be 0.29 ± 0.017.
The result for `COc1cc2c(Oc3ccc(NC(=O)C4(C(=O)Nc5ccc(F)cc5)CC4)cc3F)ccnc2cc1OCCCN1CCOCC1` reads 0.287 ± 0.064; that for `Cc1cnc(NC(=O)Nc2cc(Br)c(C)cc2OC[C@@H]2CNCCO2)cn1`, 0.447 ± 0.17; that for `COC(=O)Nc1ccc(-c2nc(N3CCOCC3)c3cnn(C4CCN(C(=O)OC)CC4)c3n2)cc1`, 0.547 ± 0.18.
On to `COc1ccc(Cl)cc1NC(=O)Nc1cc(C)nc2ccccc12`, for which the relative cell viability was 0.71 ± 0.017.
The result for `CN1CC[C@H](c2c(O)cc(O)c3c(=O)cc(-c4ccccc4Cl)oc23)[C@H](O)C1` [Flavopiridol HCl] reads 0.763 ± 0.17.
The result for `Cc1cc(Nc2cc(CN3CCOCC3)c3nc(C)c(Cc4ccc(Cl)cc4F)n3n2)n[nH]1` reads 0.383 ± 0.095; that for `COc1cc(Nc2ncc3c(n2)-c2ccc(Cl)cc2C(c2c(F)cccc2OC)=NC3)ccc1C(=O)O` [Alisertib (MLN8237)], 0.39 ± 0.18.
The result for `CNC(=O)c1cc(Oc2ccc3nc(N[C@@H]4CCCC[C@H]4O)sc3c2)ccn1` reads 0.767 ± 0.05.
For `Cc1cc2c(F)c(Oc3ncnn4cc(OC[C@@H](C)O)c(C)c34)ccc2[nH]1`, the relative cell viability was 0.753 ± 0.078.
The result for `CNC(=O)c1cc(Oc2ccc(NC(=O)Nc3ccc(Cl)c(C(F)(F)F)c3)cc2)ccn1` [Sorafenib] reads 0.693 ± 0.14; that for `CC(=O)Nc1cccc(-n2c(=O)n(C3CC3)c(=O)c3c(Nc4ccc(I)cc4F)n(C)c(=O)c(C)c32)c1`, 0.78 ± 0.052.
The result for `Cc1[nH]c(/C=C2\C(=O)Nc3ccc(S(=O)(=O)N(C)c4cccc(Cl)c4)cc32)c(C)c1C(=O)N1CCN(C)CC1` reads 0.547 ± 0.075; that for `CNC(=O)c1cc(Oc2ccc(NC(=O)Nc3ccc(Cl)c(C(F)(F)F)c3)cc2)ccn1` [Sorafenib Tosylate], 0.317 ± 0.04.
The result for `CN1CCC(CNc2ccc3ncc(-c4cccc(OC(F)(F)F)c4)n3n2)CC1` [SGI-1776 free base] reads 0.507 ± 0.16; that for `O=S(=O)(c1cccc2cnccc12)N1CCCNCC1` [Fasudil (HA-1077) HCl], 1.13 ± 0.1; that for `CC1=C(C(=O)Nc2cc3cn[nH]c3cc2F)C(c2ccc(C(F)(F)F)cc2)CC(=O)N1` (stereo unspecified), 0.883 ± 0.084.
In the case of `Nc1nc(N)c2nc(-c3cccc(O)c3)c(-c3cccc(O)c3)nc2n1`, the relative cell viability was 0.72 ± 0.03.
The result for `CNCc1ccc(-c2cc(-c3nc(-c4ccc(S(=O)(=O)C(C)C)cc4)cnc3N)on2)cc1` reads 0.47 ± 0.026; that for `CC(C)(O)CC(=O)NCCn1ccc2ncnc(Nc3ccc(Oc4cccc(C(F)(F)F)c4)c(Cl)c3)c21`, 0.567 ± 0.04; that for `COc1cc2nccc(Oc3ccc(NC(=O)C4(C(=O)Nc5ccc(F)cc5)CC4)cc3)c2cc1OC` [Cabozantinib malate (XL184)], 0.8 ± 0.017.
The result for `COCCOc1ccc2c(c1)ncn2-c1ccc2cccc(N3CCC(N)CC3)c2n1` reads 0.82 ± 0.056; that for `CC(C)(C)NS(=O)(=O)c1cncc(-c2cc(F)c3nc(N)nn3c2)c1`, 0.803 ± 0.15; that for `NC(=O)c1cnc(N[C@@H]2CCCC[C@@H]2N)nc1Nc1cccc(-n2nccn2)c1`, 0.56 ± 0.11.
The result for `CN1CCN(CCOc2cc(OC3CCOCC3)c3c(Nc4c(Cl)ccc5c4OCO5)ncnc3c2)CC1` [Saracatinib (AZD0530)] reads 0.727 ± 0.16; that for `O=C(NCCO)c1cccc(-c2cc(Nc3ccc(OC(F)(F)F)cc3)ncn2)c1`, 0.713 ± 0.13; that for `Cc1cc(CS(=O)(=O)c2ccccc2)cc(OCc2ccc(CN3CCC[C@@H]3CO)cc2)c1`, 0.723 ± 0.12.
On to `CC(C)CCN1c2nc(Nc3cc(F)c(O)c(F)c3)ncc2N(C)C(=O)C1C` (stereo unspecified), for which the relative cell viability amounted to 0.717 ± 0.14.
The result for `CC(C)(C)c1cnc(CSc2cnc(NC(=O)C3CCNCC3)s2)o1` reads 0.573 ± 0.05; that for `O=C(NCCCNc1nc(Nc2cccc(NC(=O)N3CCCC3)c2)ncc1I)c1cccs1`, 0.657 ± 0.011; that for `CCOc1cc(C(=O)N2CCC(N3CCN(C)CC3)CC2)ccc1Nc1ncc2c(n1)N(C1CCCC1)c1ccccc1C(=O)N2C`, 0.457 ± 0.031.
